Structures are written as SMILES. Active and inactive are the calls of the source.

One assay in a line: probe aCHRDL2 binding to arrayed compounds – biochemical, biotinylated probe, 635/667 nm fluorescence, primary screen (AID 1100). The note with it: small-molecule microarray, higher = more signal.
On to `C=CCC(OC(C)=O)[C@@H]1[C@@H](N(Cc2ccc(-c3cccc(C(F)(F)F)c3)o2)C(=O)c2ccc(-c3ccccc3)cc2)c2cc(OCCCO)ccc2N1C(=O)Cc1ccc2ccccc2c1` (some centres not stated), for which the composite z-score was found to be 0.532. `CCOC(=O)C1=C[C@@H](c2ccccc2)N(S(=O)(=O)c2ccc(C)cc2)[C@H]1c1ccc(OC)cc1` displayed a composite z-score of 1.05. On to `CS(=O)(=O)CCOC(=O)C1=CC(CCCO)=CC(c2ccc(CN3CCCC3)cc2)N(Cc2sc3ccccc3c2Cl)C=C1C(=O)OCCS(C)(=O)=O` (configuration not stated), for which the composite z-score was -0.0725. For the compound `CCOC(=O)C[C@H]1[C@H](OC(=O)Cc2ccc3c(c2)OCO3)[C@@H](NC(=O)c2ccc3ccccc3n2)c2cc(OCCCO)ccc2N1C(=O)c1ccc2ccccc2n1`, the composite z-score is -0.0731.

On to `C=CCC(OC(C)=O)[C@@H]1[C@@H](N(Cc2ccc(-c3ccccc3)cc2)C(=O)c2ccc(-c3ccccc3)cc2)c2cc(OCCCO)ccc2N1C(=O)c1ccc2ccccc2c1` (some centres not stated), for which the composite z-score was found to be 0.306. Regarding `Cc1ccc(NN2C(C(O)c3c(F)cccc3Cl)C=CC3C(=O)N(C4CCCCC4)C(=O)C32)cc1` (configuration not stated), the composite z-score worked out at 1.07. `CN(C)C(=O)[C@]1(Cc2ccccc2CN=[N+]=[N-])N=C(c2ccc(OCCCO)cc2)O[C@@H]1c1ccccc1` gave a composite z-score of 0.821. Still for that read-out and setting: to `Cc1ccc(S[C@]2(C(=O)O)CC(=O)N(C3CCCCC3)[C@@H]2c2ccc(CO)cc2I)cc1` belongs 0.903; to `CCOC(=O)C[C@H]1[C@H](OC(=O)c2cc3ccccc3oc2=O)[C@@H](NC(=O)CC(C)C)c2cc(OCCCO)ccc2N1C(=O)c1ccc2ccccc2n1`, -0.53. `CCOC(=O)C[C@H]1[C@H](OC(=O)c2ccc(-c3ccccc3)cc2)[C@@H](NC(=O)CC(C)C)c2cc(OCCCO)ccc2N1C(=O)c1ccc2ccccc2n1` displayed a composite z-score of -0.39. Still for that read-out and setting: to `CCOC(=O)C[C@H]1[C@H](OC(=O)c2ccc(C(=O)c3ccccc3)cc2)[C@@H](NC(=O)c2ccc3ccccc3n2)c2cc(OCCCO)ccc2N1C(=O)Cc1ccc(OC)cc1` belongs -0.385; to `COc1ccc([Si](C)(C)[C@@H]2[C@@H](CC(=O)N(CCO)Cc3ccccc3)O[C@]3(C(=O)N(Cc4cccc(N5CCCCC5=O)c4)c4ccccc43)[C@H]2C)cc1`, 0.505. As for `COC(=O)[C@]1(CCS(=O)(=O)c2ccccc2)N=C(c2ccc(OCCCO)cc2)O[C@@H]1c1ccccc1N=[N+]=[N-]`, the composite z-score turned out to be 1.12. Same read-out and setting: to `COC(=O)[C@@]1(Cc2ccccc2)[C@H]2c3cc(C(=O)N4CCCC4)n(CCc4ccccn4)c3C[C@H]2CN1C(=O)c1ccccc1` belongs 1.02; to `CCCN1C(=O)[C@@]2(Cc3ccccc31)N=C(c1ccc(OCCCO)cc1)O[C@H]2c1ccccc1`, 0.949; to `COC(=O)[C@@]1(Cc2ccc(F)cc2)[C@H]2c3cc(C(=O)N(C)C)n(Cc4ccc(OC(F)(F)F)cc4)c3C[C@H]2CN1C(=O)c1ccccc1`, 0.183. Still for that read-out and setting: to `CC(=O)N1CC2(CC2)CC1c1ccccc1` (configuration not stated) belongs -0.0067; to `CC(C)[Si](C#CCCCC#N)(O[C@H](c1ccccc1)c1cn(Cc2ccccc2)nn1)C(C)C`, -0.65. The compound `COCCOC(=O)N1C(=O)[C@@]2(c3cc(C#CC4(O)CCCCCC4)ccc31)[C@H](c1ccc(O)cc1)N1[C@H](c3ccccc3)[C@H](c3ccccc3)OC(=O)[C@H]1[C@@H]2C(=O)N1CCN(c2ncccn2)CC1` registered a composite z-score of 0.426. Still for that read-out and setting: to `CC1=C2[C@@H](CCc3ccccc3)OB(O)C[C@@H]2[C@@H]2C(=O)N(Cc3ccccc3)C(=O)[C@@H]2C1` belongs -0.395; to `CCOC(=O)C[C@H]1[C@H](OC(=O)Cc2ccc3c(c2)OCO3)[C@@H](NC(=O)C2CCCCC2)c2cc(OCCCO)ccc2N1C(=O)c1ccccc1`, -0.265. `COCCCNC(=O)[C@@]1(CCC(=O)OC(C)(C)C)N=C(c2ccc(OCCCO)cc2)O[C@H]1c1ccccc1N=[N+]=[N-]` displayed a composite z-score of 1.32. Compound `[N-]=[N+]=Nc1ccccc1C[C@]1(C(=O)NCC(O)CO)COC(c2ccc(OCCCO)cc2)=N1` (some centres not stated) gave a composite z-score of 1.18.

Turning to `CCCC[C@@H](O)C1=C(COC)C[C@H]2C(=O)N(C)C(=O)[C@H]2[C@H]1CO`, the composite z-score was -0.532.

In turn, `CCCCCCc1nc(Cc2cc(OC)c(OC)c(OC)c2)cc2c1[Si](C(C)C)(C(C)C)OC2` gave a composite z-score of -0.623.

Another assay can be described thus: change in splice reporter luminescence, either direction, cell-based, HEK293, spliceosome inhibition project, primary screen (AID 1101).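 Further: HEK293 cells carrying a splicing-competent luciferase reporter gene; test concentration not given here.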 The note with it: HEK293 splicing luciferase reporter, 24 h, higher = more signal, called active from +8 up or from −8 down. In general terms: In a reporter assay the amount or activity of a reporter protein is the signal.
For the compound `N#Cc1ccc(NN2C(C(O)c3ccc(Br)cc3)C=CC3C(=O)N(c4ccccc4)C(=O)C32)cc1` (configuration not stated), the z-score was -0.699 (inactive). Consider `CC1CC/C=C\[C@H]2OC34C=CCN(c5ccc(Cl)cc5)C(=O)[C@H]3N(C(C)CO)C(=O)[C@]4(C)C2C(=O)O1` (some centres not stated), for which the z-score is -0.718 (inactive).

In the case of `CO[C@H]1O[C@H](CO)[C@@H](OC(=O)Nc2ccc(Br)cc2)[C@@H]2OC(=O)[C@@H](Cc3ccccc3)C/C=C/C[C@H](Cc3ccccc3)C(=O)O[C@@H]12`, the z-score is -0.913 (inactive).

In the case of `CCOC(=O)C[C@H]1[C@H](OC(=O)c2cc3ccccc3oc2=O)[C@@H](NC(=O)c2ccccc2)c2cc(OCCCO)ccc2N1C(=O)c1ccccc1`, the z-score was -0.644 (inactive). Same read-out and setting: to `O=C1OCCC=C[C@H]2OC34C=CCN(c5ccc6ccccc6c5)C(=O)[C@H]3N(CCCO)C(=O)[C@@H]4C12` (some centres not stated) belongs -1 (inactive); to `O=C1C2C=CC(C(O)C3CC=CCC3)N(Nc3ccccc3)C2C(=O)N1c1ccccc1` (configuration not stated), -0.225 (inactive). On the same count and under the same terms, to `Cc1ccc(S[C@]2(C(=O)NC(C)C)CC(=O)N(Cc3cc(C(F)(F)F)cc(C(F)(F)F)c3)[C@@H]2c2ccc(CO)cc2)cc1` belongs 0.681 (inactive). In the case of `CCOC(=O)C[C@H]1[C@H](OC(=O)c2ccccc2-c2ccccc2)[C@@H](NC(=O)c2ccc3ccccc3n2)c2cc(OCCCO)ccc2N1C(=O)Cc1ccc(OC)cc1`, the z-score was -0.378 (inactive). Regarding `CC(C)c1ccc(NN2C(C(O)c3ccc(C#N)cc3)C=CC3C(=O)N(c4ccccc4)C(=O)C32)cc1` (configuration not stated), the z-score is 0.44 (inactive).

For the compound `CCC#CCN(Cc1ccccc1Br)[C@H](/C=C/C1CC1)[C@@H](O)Cc1ccccc1`, the z-score was -0.739 (inactive). For the compound `C=C[C@@H](OC)[C@H](OC(=O)Nc1ccc(OC)cc1)c1ccc(O)c(F)c1`, the z-score was -0.653 (inactive).

Regarding `C=CCC(OC(C)=O)[C@@H]1[C@@H](N(Cc2ccc(-c3cccc(C(F)(F)F)c3)o2)C(=O)c2ccc(-c3ccccc3)cc2)c2cc(OCCCO)ccc2N1C(=O)Cc1ccc2ccccc2c1` (some centres not stated), the z-score is -0.435 (inactive). In the case of `CCOC(=O)C1=C[C@@H](c2ccccc2)N(S(=O)(=O)c2ccc(C)cc2)[C@H]1c1ccc(OC)cc1`, the z-score was -0.71 (inactive).

Take `CS(=O)(=O)CCOC(=O)C1=CC(CCCO)=CC(c2ccc(CN3CCCC3)cc2)N(Cc2sc3ccccc3c2Cl)C=C1C(=O)OCCS(C)(=O)=O` (configuration not stated): the z-score was 0.576 (inactive). For the compound `CCOC(=O)C[C@H]1[C@H](OC(=O)Cc2ccc3c(c2)OCO3)[C@@H](NC(=O)c2ccc3ccccc3n2)c2cc(OCCCO)ccc2N1C(=O)c1ccc2ccccc2n1`, the z-score is -1.63 (inactive). For the compound `C=CCC(OC(C)=O)[C@@H]1[C@@H](N(Cc2ccc(-c3ccccc3)cc2)C(=O)c2ccc(-c3ccccc3)cc2)c2cc(OCCCO)ccc2N1C(=O)c1ccc2ccccc2c1` (some centres not stated), the z-score is -1.22 (inactive). Take `Cc1ccc(NN2C(C(O)c3c(F)cccc3Cl)C=CC3C(=O)N(C4CCCCC4)C(=O)C32)cc1` (configuration not stated): the z-score is -1.19 (inactive).

Regarding `CN(C)C(=O)[C@]1(Cc2ccccc2CN=[N+]=[N-])N=C(c2ccc(OCCCO)cc2)O[C@@H]1c1ccccc1`, the z-score is -1.45 (inactive). Turning to `Cc1ccc(S[C@]2(C(=O)O)CC(=O)N(C3CCCCC3)[C@@H]2c2ccc(CO)cc2I)cc1`, the z-score was -0.443 (inactive).

As to `CCOC(=O)C[C@H]1[C@H](OC(=O)c2cc3ccccc3oc2=O)[C@@H](NC(=O)CC(C)C)c2cc(OCCCO)ccc2N1C(=O)c1ccc2ccccc2n1`, the z-score was 0.0136 (inactive).

As for `CCOC(=O)C[C@H]1[C@H](OC(=O)c2ccc(-c3ccccc3)cc2)[C@@H](NC(=O)CC(C)C)c2cc(OCCCO)ccc2N1C(=O)c1ccc2ccccc2n1`, the z-score was -0.725 (inactive).

Regarding `CCOC(=O)C[C@H]1[C@H](OC(=O)c2ccc(C(=O)c3ccccc3)cc2)[C@@H](NC(=O)c2ccc3ccccc3n2)c2cc(OCCCO)ccc2N1C(=O)Cc1ccc(OC)cc1`, the z-score is 0.187 (inactive). Take `COc1ccc([Si](C)(C)[C@@H]2[C@@H](CC(=O)N(CCO)Cc3ccccc3)O[C@]3(C(=O)N(Cc4cccc(N5CCCCC5=O)c4)c4ccccc43)[C@H]2C)cc1`: the z-score was -0.166 (inactive). `COC(=O)[C@]1(CCS(=O)(=O)c2ccccc2)N=C(c2ccc(OCCCO)cc2)O[C@@H]1c1ccccc1N=[N+]=[N-]`: the z-score is -0.571 (inactive).

Turning to `COC(=O)[C@@]1(Cc2ccccc2)[C@H]2c3cc(C(=O)N4CCCC4)n(CCc4ccccn4)c3C[C@H]2CN1C(=O)c1ccccc1`, the z-score was -2.09 (inactive). Same read-out and setting: to `CCCN1C(=O)[C@@]2(Cc3ccccc31)N=C(c1ccc(OCCCO)cc1)O[C@H]2c1ccccc1` belongs -1.46 (inactive). On to `COC(=O)[C@@]1(Cc2ccc(F)cc2)[C@H]2c3cc(C(=O)N(C)C)n(Cc4ccc(OC(F)(F)F)cc4)c3C[C@H]2CN1C(=O)c1ccccc1`, for which the z-score is 1.32 (inactive). As to `CC(=O)N1CC2(CC2)CC1c1ccccc1` (configuration not stated), the z-score was 0.665 (inactive). With `CC(C)[Si](C#CCCCC#N)(O[C@H](c1ccccc1)c1cn(Cc2ccccc2)nn1)C(C)C`, the z-score is -1.08 (inactive).

In the case of `COCCOC(=O)N1C(=O)[C@@]2(c3cc(C#CC4(O)CCCCCC4)ccc31)[C@H](c1ccc(O)cc1)N1[C@H](c3ccccc3)[C@H](c3ccccc3)OC(=O)[C@H]1[C@@H]2C(=O)N1CCN(c2ncccn2)CC1`, the z-score is 0.325 (inactive).

`CC1=C2[C@@H](CCc3ccccc3)OB(O)C[C@@H]2[C@@H]2C(=O)N(Cc3ccccc3)C(=O)[C@@H]2C1`: the z-score is 0.81 (inactive).

`CCOC(=O)C[C@H]1[C@H](OC(=O)Cc2ccc3c(c2)OCO3)[C@@H](NC(=O)C2CCCCC2)c2cc(OCCCO)ccc2N1C(=O)c1ccccc1`: the z-score is -0.664 (inactive).
